PubChem BioAssay (EPA / NIEHS)
Results filed as inconclusive are left out. The source made the active and inactive calls. How the source made its calls: active means hit-call score of the fitted dose curve at least 0.9, where 1 is the maximum; inconclusive means response in the unintended direction; inactive means score below 0.9.

target: Estrogen receptor beta (Homo sapiens) (UniProt Q92731); assay: OT_ER_ERbERb_0480: Odyssey Thera (OT) 8-hour HEK293T Protein-Complementation Assay for Estrogen Receptor-beta/-beta Homodimer (AID 2283357);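 further: active means signal gain over DMSO baseline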
Sequence (Q92731 whole entry, looked up, the tested form may be a part): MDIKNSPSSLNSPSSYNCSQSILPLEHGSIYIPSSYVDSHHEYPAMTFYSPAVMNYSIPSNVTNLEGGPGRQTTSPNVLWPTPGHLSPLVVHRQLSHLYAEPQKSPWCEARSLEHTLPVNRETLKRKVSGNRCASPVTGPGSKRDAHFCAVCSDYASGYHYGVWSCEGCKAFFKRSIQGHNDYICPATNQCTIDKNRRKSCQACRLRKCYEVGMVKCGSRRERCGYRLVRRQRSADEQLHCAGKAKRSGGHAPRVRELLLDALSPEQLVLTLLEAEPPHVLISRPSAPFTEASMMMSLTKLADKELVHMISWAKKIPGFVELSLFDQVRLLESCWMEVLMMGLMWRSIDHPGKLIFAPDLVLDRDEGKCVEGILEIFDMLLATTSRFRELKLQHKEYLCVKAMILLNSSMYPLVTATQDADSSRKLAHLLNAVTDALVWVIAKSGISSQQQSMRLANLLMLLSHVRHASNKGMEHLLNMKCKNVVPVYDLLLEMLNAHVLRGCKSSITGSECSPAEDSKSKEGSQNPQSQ
Method in brief: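 Fluorescence intensity, nuclear for agonists and nuclear plus cytoplasmic for antagonists, was quantified by laser scanning cytometry versus vehicle after 8 h treatment. The cells were HEK293T stably carrying ER beta LBD fragment-complementation partners.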

Structure (SMILES)	outcome
CC1=NN(c2cc(S(=O)(=O)O)ccc2Cl)C(=O)C1N=Nc1ccccc1 (stereo not drawn)	inactive
CCCCCCCCO[C@@H]1O[C@H](CO)[C@@H](O)[C@H](O)[C@H]1O	inactive
Cn1c([N+](=O)[O-])cnc1COC(N)=O	inactive
O=C(O)CCCC[C@@H]1SC[C@@H]2NC(=O)N[C@@H]21	inactive
C=CC(=O)NC(C)(C)CS(=O)(=O)O	inactive
CCCCCCCOC(=O)CCC	inactive
CCCCCCCC/C=C\CCCCCCCC(=O)O	inactive
CC1=CC[C@H]2C[C@@H]1C2(C)C	inactive
O=C(C(Cl)Cl)N1CCOC12CCCCC2	inactive
CCCc1ccc(OC)cc1	inactive
O=C(c1ccccc1)C1CCC1	inactive
O=C(C=Cc1ccccc1)OCc1ccccc1	inactive
CC(C)c1ccc2cc(C(C)C)ccc2c1	inactive
Cc1cc(C)c(C(=O)O)c(C)c1	inactive
CC(C)(C)c1ccc(-c2ccc(C(C)(C)C)cc2)cc1	inactive
CC(C)(C)c1ccc(OC(=O)c2ccccc2O)cc1	inactive
CCOC(=O)CC	inactive
O=C1CCCC1	inactive
O=C1C(N(CO)C(=O)NCO)N(CO)C(=O)N1CO (stereo not drawn)	inactive
CC(C)=CCC[C@H](C)CCO	inactive

target: PGR (gene 5241) (UniProt P06401); assay: NVS_NR_hPR: NovaScreen (NVS) Nuclear Receptor Binding Assay for human Progestron Receptor (PR) (AID 2283360);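 further: active means loss of bound radioligand signal versus DMSO baseline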
Sequence (P06401 whole entry, looked up): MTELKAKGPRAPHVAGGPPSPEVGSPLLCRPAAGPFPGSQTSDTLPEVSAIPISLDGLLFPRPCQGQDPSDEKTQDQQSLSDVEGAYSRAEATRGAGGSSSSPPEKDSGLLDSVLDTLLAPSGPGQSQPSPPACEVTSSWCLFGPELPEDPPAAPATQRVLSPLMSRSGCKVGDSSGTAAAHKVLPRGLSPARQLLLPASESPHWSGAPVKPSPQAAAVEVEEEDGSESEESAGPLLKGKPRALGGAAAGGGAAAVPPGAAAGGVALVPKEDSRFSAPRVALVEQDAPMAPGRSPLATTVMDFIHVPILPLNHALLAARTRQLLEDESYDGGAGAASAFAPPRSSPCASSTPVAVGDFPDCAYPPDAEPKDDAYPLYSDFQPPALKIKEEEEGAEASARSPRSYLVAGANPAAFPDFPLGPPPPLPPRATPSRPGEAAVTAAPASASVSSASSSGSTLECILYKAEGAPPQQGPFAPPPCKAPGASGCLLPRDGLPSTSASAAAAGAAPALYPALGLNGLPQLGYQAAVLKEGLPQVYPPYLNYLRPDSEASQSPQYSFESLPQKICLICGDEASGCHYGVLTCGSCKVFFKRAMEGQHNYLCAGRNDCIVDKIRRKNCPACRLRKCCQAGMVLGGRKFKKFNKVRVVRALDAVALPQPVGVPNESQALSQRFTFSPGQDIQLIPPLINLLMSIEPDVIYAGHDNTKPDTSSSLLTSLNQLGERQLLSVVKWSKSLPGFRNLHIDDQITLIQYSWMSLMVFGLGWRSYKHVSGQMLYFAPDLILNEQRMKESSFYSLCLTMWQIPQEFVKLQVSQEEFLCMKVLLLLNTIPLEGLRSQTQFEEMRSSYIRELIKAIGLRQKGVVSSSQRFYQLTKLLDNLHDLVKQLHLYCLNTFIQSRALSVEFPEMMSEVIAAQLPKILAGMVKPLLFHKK
Method in brief: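 T47D lysate; tritiated or iodinated radioligand; scintillation count at 18 h. DMSO = negative control/baseline. Primary: 25 uM, duplicate. Secondary: concentration series for actives.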

Structure (SMILES)	AC50	outcome
CC(C)(C)c1n[nH]c(=O)n(N)c1=O	0.131 µM (active)	–
OCCCS	–	inactive
CO[Si](CCC1CCC2OC2C1)(OC)OC (stereo not drawn)	–	inactive
